{"source": "PubChem BioAssay (EPA / NIEHS)", "note": "Inconclusive results are not listed. Activity calls are given as the source filed them. How the source made its calls: active means hit-call score of the fitted dose curve at least 0.9, where 1 is the maximum; inconclusive means response in the unintended direction; inactive means score below 0.9.", "data": [{"test_system": "bovine Histamine 1 Receptor (H1), gene 281231", "assay": "NVS_GPCR_bH1: NovaScreen (NVS) G Protein-Coupled Receptor Assay for bovine Histamine 1 Receptor (H1) (AID 2283246)", "method_in_brief": "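Hits from a 25 uM duplicate primary screen were retested in concentration series (top 50 uM); binding measured as scintillation-counted displacement of radioligand from bovine cerebellar membranes after 1 h, normalised to DMSO.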", "values": [{"smiles": "COc1cccc([C@H](O)C2CCN(CCc3ccc(F)cc3)CC2)c1OC", "AC50": "5.41 µM (active)"}, {"smiles": "CC(C)(C)c1cc(/C=C2\\SC(N)=NC2=O)cc(C(C)(C)C)c1O", "outcome": "inactive"}, {"smiles": "O=CCCCC=O", "outcome": "inactive"}, {"smiles": "Cc1ccc2oc(CN(Cc3ccccc3)C(=O)Nc3c(F)cc(F)cc3F)c(-c3ccc(Cl)cc3)c2c1", "outcome": "inactive"}, {"smiles": "O=C1c2ccccc2C(=O)N1CCc1noc(-c2ccc(CN3CCCCCC3)s2)n1", "AC50": "12.1 µM (active)"}, {"smiles": "Cc1oc2c(NC(=O)c3c(Cl)cccc3Cl)cccc2c1C(C)(C)O", "AC50": "25 µM (active)"}]}, {"test_system": "guinea pig Leukotriene B4 Receptor (LTB4), gene 100379538", "assay": "NVS_GPCR_gLTB4: NovaScreen (NVS) G Protein-Coupled Receptor Assay for guinea pig Leukotriene B4 Receptor (LTB4) (AID 2283247)", "method_in_brief": "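Membranes from guinea pig spleen incubated 2 h with radioligand and compound; bound counts measured by filtration and scintillation. Screened first at 25 uM in duplicate, then actives titrated to a 50 uM top concentration relative to DMSO.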", "values": [{"smiles": "CC[C@H](NC(=O)c1cc(F)ccc1NS(=O)(=O)c1cccc2cccnc12)c1ccccc1", "AC50": "0.206 µM (active)"}, {"smiles": "CC(C)(O)c1ccc(CNC(=O)c2cccnc2Oc2ccc3nonc3c2)cc1", "AC50": "0.646 µM (active)"}, {"smiles": "O=C(O)Cc1cc(I)c(Oc2ccc(O)c(I)c2)c(I)c1", "AC50": "0.623 µM (active)"}, {"smiles": "CCCCCCCCCC(=O)O", "outcome": "inactive"}, {"smiles": "CN(C[C@@H](CC[N+]12CCC(C3CCCCC3)(CC1)CC2)c1ccc(Cl)c(Cl)c1)C(=O)c1cc(C(F)(F)F)cc(C(F)(F)F)c1", "AC50": "0.166 µM (active)"}]}, {"target": "human Serotonin, 5-Hydroxytryptamine Receptor 2A (5HT2A), HTR2A (gene 3356) (UniProt P28223)", "sequence (P28223 whole entry, looked up)": "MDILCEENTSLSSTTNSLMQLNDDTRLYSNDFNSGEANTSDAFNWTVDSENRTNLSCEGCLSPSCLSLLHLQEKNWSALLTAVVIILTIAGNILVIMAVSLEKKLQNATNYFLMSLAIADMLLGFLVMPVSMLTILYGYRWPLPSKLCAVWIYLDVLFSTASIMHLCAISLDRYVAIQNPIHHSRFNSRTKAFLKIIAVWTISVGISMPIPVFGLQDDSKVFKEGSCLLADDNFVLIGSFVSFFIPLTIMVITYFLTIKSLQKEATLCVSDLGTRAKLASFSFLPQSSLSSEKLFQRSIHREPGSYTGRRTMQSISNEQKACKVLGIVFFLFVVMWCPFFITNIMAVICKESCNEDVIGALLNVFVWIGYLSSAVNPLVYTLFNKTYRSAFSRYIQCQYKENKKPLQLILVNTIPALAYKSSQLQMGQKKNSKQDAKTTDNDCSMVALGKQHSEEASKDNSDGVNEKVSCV", "assay": "NVS_GPCR_h5HT2A: NovaScreen (NVS) G Protein-Coupled Receptor Assay for human Serotonin, 5-Hydroxytryptamine Receptor 2A (5HT2A) (AID 2283249)", "protocol": "NVS_GPCR_h5HT2A is a biochemical, single-readout assay that uses extracted gene-proteins from Human cortex in a tissue-based cell-free assay. Measurements were taken 1.5 hours after chemical dosing in a 48-well plate.NVS_GPCR_h5HT2A is one of one assay component(s) measured or calculated from the NVS_GPCR_h5HT2A assay. It is designed to make measurements of radioligand binding, a form of binding reporter, as detected with scintillation counting signals by Filter-based radiodetection technology.Data from the assay component NVS_GPCR_h5HT2A was analyzed into 1 assay endpoint. This assay endpoint, NVS_GPCR_h5HT2A, was analyzed in the positive analysis fitting direction relative to DMSO as the negative control and baseline of activity. Using a type of binding reporter, loss-of-signal activity can be used to understand changes in the binding as they relate to the gene HTR2A. Furthermore, this assay endpoint can be referred to as a primary readout, because the performed assay has only produced 1 assay endpoint. To generalize the intended target to other relatable targets, this assay endpoint is annotated to the gpcr intended target family, where the subfamily is rhodopsin-like receptor.\nBinding assays used specific radioligands (tritiated, iodinated) with non-radioactive competitive displacement ligands in agonist or antagonist protocols (as indicated) and various reference compounds and inhibitors to titrate specific binding to receptors and transporters. Most enzyme assays (CYPs, kinases, phosphatases, proteases, HDACs) used recombinant protein and specific substrates (fluorescence mostly, some colorimetric and radioactive) and inhibitors, followed by a biochemical separation of substrate and product. All assays for the biochemical HTS were initially run in duplicate at a single concentration (10 uM for CYP450 assays and 25 uM for all others). […] Each assay was run with positive and negative controls, and concurrent controls on every plate. The follow-up (secondary) screen tested active chemical-pairs in concentration series, as well as a few additional assays not tested in the primary screen, some selected negative inactives, and several cases re-run in the concentration series for confirmatory purposes.", "values": [{"smiles": "CCCCCCCCCCCC[N+](C)(C)C", "AC50": "4.04 µM (active)"}, {"smiles": "CCN(Cc1cccnc1)C(=O)c1cccc(Cl)c1[C@]1(C)C(=O)N(Cc2ccc(OC)cc2OC)c2ccc(Cl)cc21", "AC50": "15.9 µM (active)"}, {"smiles": "O=C1c2ccccc2C(=O)N1CCc1noc(-c2ccc(CN3CCCCCC3)s2)n1", "AC50": "2.4 µM (active)"}, {"smiles": "COc1ccc2cc(S(=O)(=O)N[C@H](CC(=O)N[C@H](Cc3ccc(CN4[C@H](C)CCC[C@@H]4C)cc3)C(=O)N(C)C(C)C)c3ccc4c(c3)OCO4)ccc2c1", "AC50": "7.94 µM (active)"}, {"smiles": "CCOC(=O)O[C@H](C)OC(=O)c1ccc2c(c1)cc(C(=O)NC1CCN(C(C)C)CC1)n2Cc1cc(-c2ccc(Cl)s2)on1", "AC50": "23.6 µM (active)"}, {"smiles": "CN(C)C(=O)C1(N2CCCCC2)CCN(CC[C@@]2(c3ccc(Cl)c(Cl)c3)CN(C(=O)c3ccccc3)CCO2)CC1", "AC50": "0.957 µM (active)"}, {"smiles": "COc1cc(C(=O)NC2CCN(C)CC2)ccc1Nc1ncc2c(n1)N(C1CCCC1)CC(F)(F)C(=O)N2C", "AC50": "23.2 µM (active)"}, {"smiles": "CCN(CC)C(=O)c1cc(S(=O)(=O)Cc2ccccc2)c(N2CCC(c3ccccc3)CC2)cc1N(CC)CCN(C)C", "AC50": "8.55 µM (active)"}]}, {"target": "human Serotonin, 5-Hydroxytryptamine Receptor 5A (5HT5A), HTR5A (gene 3361) (UniProt P47898)", "sequence (P47898 whole entry, looked up)": "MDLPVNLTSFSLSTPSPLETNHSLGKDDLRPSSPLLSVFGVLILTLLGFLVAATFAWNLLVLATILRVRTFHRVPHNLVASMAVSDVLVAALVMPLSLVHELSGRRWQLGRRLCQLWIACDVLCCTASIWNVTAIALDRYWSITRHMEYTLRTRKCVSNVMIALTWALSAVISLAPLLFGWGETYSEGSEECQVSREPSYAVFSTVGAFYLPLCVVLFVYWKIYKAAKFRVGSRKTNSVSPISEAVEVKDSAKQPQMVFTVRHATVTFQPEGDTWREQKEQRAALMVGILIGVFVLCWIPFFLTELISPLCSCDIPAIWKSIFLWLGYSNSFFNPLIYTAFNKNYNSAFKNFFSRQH", "assay": "NVS_GPCR_h5HT5A: NovaScreen (NVS) G Protein-Coupled Receptor Assay for human Serotonin, 5-Hydroxytryptamine Receptor 5A (5HT5A) (AID 2283251)", "method_in_brief": "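Membranes from HEK293 cells, radioligand binding read by filtration and scintillation after 1 h. Single-concentration duplicate testing at 25 uM, then concentration-response for actives; positive-direction fitting relative to DMSO.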", "values": [{"smiles": "CN(C)c1ccc(C(=C2C=CC(=[N+](C)C)C=C2)c2ccc(N(C)C)cc2)cc1", "AC50": "1.99 µM (active)"}, {"smiles": "CCN(Cc1cccnc1)C(=O)c1cccc(Cl)c1[C@]1(C)C(=O)N(Cc2ccc(OC)cc2OC)c2ccc(Cl)cc21", "AC50": "4.88 µM (active)"}, {"smiles": "O=C(O)Cc1cc(I)c(Oc2ccc(O)c(I)c2)c(I)c1", "outcome": "inactive"}, {"smiles": "COc1ccc2cc(S(=O)(=O)N[C@H](CC(=O)N[C@H](Cc3ccc(CN4[C@H](C)CCC[C@@H]4C)cc3)C(=O)N(C)C(C)C)c3ccc4c(c3)OCO4)ccc2c1", "outcome": "inactive"}, {"smiles": "CCOC(=O)O[C@H](C)OC(=O)c1ccc2c(c1)cc(C(=O)NC1CCN(C(C)C)CC1)n2Cc1cc(-c2ccc(Cl)s2)on1", "AC50": "6.7 µM (active)"}, {"smiles": "CN(C)C(=O)C1(N2CCCCC2)CCN(CC[C@@]2(c3ccc(Cl)c(Cl)c3)CN(C(=O)c3ccccc3)CCO2)CC1", "AC50": "15.7 µM (active)"}, {"smiles": "NCc1cccc(C2CCN(C(=O)c3ccc(C#Cc4ccccc4F)o3)CC2)c1", "AC50": "18.4 µM (active)"}, {"smiles": "CCN(CC)C(=O)c1cc(S(=O)(=O)Cc2ccccc2)c(N2CCC(c3ccccc3)CC2)cc1N(CC)CCN(C)C", "AC50": "4.84 µM (active)"}]}, {"target": "guinea pig Opioid, Kappa 1 Receptor (OpiateK), OPRK1 (gene 100135587) (UniProt P41144)", "sequence (P41144 whole entry, looked up)": "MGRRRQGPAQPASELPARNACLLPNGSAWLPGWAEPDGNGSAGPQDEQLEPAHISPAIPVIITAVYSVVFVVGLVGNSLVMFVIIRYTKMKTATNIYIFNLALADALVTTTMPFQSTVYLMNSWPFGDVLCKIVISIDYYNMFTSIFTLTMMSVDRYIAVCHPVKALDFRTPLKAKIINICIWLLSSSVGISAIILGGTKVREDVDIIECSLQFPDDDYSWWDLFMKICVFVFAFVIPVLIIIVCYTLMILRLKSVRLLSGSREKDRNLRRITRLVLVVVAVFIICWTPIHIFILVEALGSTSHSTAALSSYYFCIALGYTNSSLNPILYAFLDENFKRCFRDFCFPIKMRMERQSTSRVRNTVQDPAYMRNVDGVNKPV", "assay": "NVS_GPCR_gOpiateK: NovaScreen (NVS) G Protein-Coupled Receptor Assay for guinea pig Opioid, Kappa 1 Receptor (OpiateK) (AID 2283252)", "method_in_brief": "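Radioligand binding to kappa opioid receptor in guinea pig cerebellar membranes, read by filtration and scintillation at 2 h. Compounds first tested in duplicate at 25 uM, then actives in concentration series; signal loss fitted against DMSO.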", "values": [{"smiles": "CN(C)c1ccc(C(=C2C=CC(=[N+](C)C)C=C2)c2ccc(N(C)C)cc2)cc1", "AC50": "4.24 µM (active)"}, {"smiles": "CC(C)(O)c1ccc(CNC(=O)c2cccnc2Oc2ccc3nonc3c2)cc1", "AC50": "14.3 µM (active)"}, {"smiles": "CCN(Cc1cccnc1)C(=O)c1cccc(Cl)c1[C@]1(C)C(=O)N(Cc2ccc(OC)cc2OC)c2ccc(Cl)cc21", "AC50": "11.1 µM (active)"}, {"smiles": "COc1cccc([C@H](O)C2CCN(CCc3ccc(F)cc3)CC2)c1OC", "AC50": "12.1 µM (active)"}, {"smiles": "O=C1c2ccccc2C(=O)N1CCc1noc(-c2ccc(CN3CCCCCC3)s2)n1", "outcome": "inactive"}, {"smiles": "COc1ccc2cc(S(=O)(=O)N[C@H](CC(=O)N[C@H](Cc3ccc(CN4[C@H](C)CCC[C@@H]4C)cc3)C(=O)N(C)C(C)C)c3ccc4c(c3)OCO4)ccc2c1", "AC50": "0.548 µM (active)"}, {"smiles": "CN(C)C(=O)C1(N2CCCCC2)CCN(CC[C@@]2(c3ccc(Cl)c(Cl)c3)CN(C(=O)c3ccccc3)CCO2)CC1", "AC50": "5.78 µM (active)"}, {"smiles": "NCc1cccc(C2CCN(C(=O)c3ccc(C#Cc4ccccc4F)o3)CC2)c1", "AC50": "25 µM (active)"}, {"smiles": "COc1cc(C(=O)NC2CCN(C)CC2)ccc1Nc1ncc2c(n1)N(C1CCCC1)CC(F)(F)C(=O)N2C", "AC50": "23.2 µM (active)"}, {"smiles": "CCN(CC)C(=O)c1cc(S(=O)(=O)Cc2ccccc2)c(N2CCC(c3ccccc3)CC2)cc1N(CC)CCN(C)C", "AC50": "23.4 µM (active)"}]}]}
